ALDH1A1 block: ALDH1A1 (human) enzyme inhibition. AID 1030. Potency, µM (highest dose often 75.3 µM), without a hit: at the highest dose activity, negative = inhibition, hits mostly inhibitors. 220,000 compounds, 7.3% hits. Purified ALDH1A1, NADH fluorescence, propionaldehyde substrate. P00352;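 further: potency means the concentration at half of the fitted maximal effect; plate controls were no enzyme wells and a reference inhibitor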
Target sequence (P00352 whole entry, looked up): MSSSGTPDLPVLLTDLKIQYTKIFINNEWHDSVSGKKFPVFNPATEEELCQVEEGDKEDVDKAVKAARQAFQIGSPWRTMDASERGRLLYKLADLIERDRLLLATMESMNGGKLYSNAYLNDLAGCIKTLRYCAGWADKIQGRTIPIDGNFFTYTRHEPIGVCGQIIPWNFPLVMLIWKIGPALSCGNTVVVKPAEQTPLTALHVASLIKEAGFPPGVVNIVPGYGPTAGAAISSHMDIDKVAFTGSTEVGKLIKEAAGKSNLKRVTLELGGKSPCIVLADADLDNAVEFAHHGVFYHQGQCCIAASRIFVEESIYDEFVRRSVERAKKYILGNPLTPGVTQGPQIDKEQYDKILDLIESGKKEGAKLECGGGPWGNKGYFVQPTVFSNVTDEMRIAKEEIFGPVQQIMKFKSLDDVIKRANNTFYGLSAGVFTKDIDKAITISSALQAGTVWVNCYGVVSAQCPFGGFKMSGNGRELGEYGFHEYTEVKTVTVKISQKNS
KinaseGlo FLuc: blocks Kinase-Glo luciferase, a counter-screen artifact; Potency, µM (top dose mostly 38.3 µM), without a hit: at the highest dose activity change, negative = inhibition, usual class: inhibitors; Kinase-Glo luciferase, ATP luminescence, 8 min; Q27757; 200,000 compounds, 0.28% hits; active means well fitted inhibition curve with a large enough effect; inconclusive means small, poorly fitted or top-dose-only effect; further: potency means the concentration at half of the fitted maximal effect; nearly all actives have a fitted effect of over 60% in size
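Luminescence was the read-out, taken after 8-minute incubation at ambient temperature. Luciferase turned over luciferin with 10 uM ATP in imidazole pH 7.2 buffer containing KCl, MgCl2, Tween 20 and BSA.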
HPGD inh: inhibitors of human 15-hydroxyprostaglandin dehydrogenase (HPGD); purified HPGD, NADH fluorescence kinetic, PGE2 substrate; P15428; Potency, µM, for inactives: top-dose activity change, negative = inhibition, actives largely listed as inhibitors; AID 894; 150,000 compounds, 4.3% hits; further: potency means the concentration at half of the fitted maximal effect
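NADH formation kinetics: reaction with 30 uM PGE2 and 1 mM NAD+ (final), 20 nM enzyme, Tris-HCl pH 8 with Tween 20, after 15 min compound preincubation at room temperature. Fluorescence change, last versus first of five reads.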
PNC inhibitor: inhibitors of perinucleolar compartment assembly; PC3M PTB-GFP, PNC prevalence imaging, 16 h; stronger effect = lower value; activity change (PNC), negative = inhibition, % at 10 µM; AID 2417; 140,000 compounds, 3.1% hits;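 active means readout at or below -70, meaning at least 70% loss of cells showing the perinucleolar compartment, a nuclear body marking cancer cells; inconclusive means readout between -30 and a set limit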;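 further: plate controls were DMSO wells for no effect and camptothecin positive control wells for full effect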
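Compounds are pinned in duplicate onto adhered PC3M cells stably expressing GFP-tagged PTB and incubated 16 h at 37 C. Cells are then fixed, nuclei stained with Hoechst, and PNC-positive cells counted.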
Lamin A splicing: modulators of lamin A splicing; HeLa LMNA splicing GFP/RFP minigene ratio, 48 h; Potency, µM (top dose mostly 46.1 µM), inactives show at the top dose ratio change, negative = inhibition, actives largely listed as inhibitors; 200,000 compounds, 0.01% hits; active means well fitted inhibition curve with a large enough effect in the signal ratio, with a control signal flat, not every such curve was filed as active; inconclusive means small, poorly fitted or top-dose-only effect, or effect the other way, or a change in a side signal; the % refers to the signal ratio; further: potency means the concentration at half of the fitted maximal effect
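S3 HeLa stable clones carrying a lamin A-EGFP splicing minigene plus DsRed2 were seeded at 600 cells/well in Opti-MEM with 2% FBS, pin-dosed and incubated 48 h at 37°C. Acumen cytometry (488 nm) gave the GFP/RFP total-intensity ratio.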
An asterisk follows results filed as active; ? = inconclusive; / = not tested or not shown; [ ] = another dose, or the depositor's remark. Sampled rows, rich in hits. Any-hit rate of the full collection: about 10%. Unless noted, the call rests on the fitted dose curve; in most records, active means well fitted inhibition curve with a large enough effect (not every such curve was filed as active); inconclusive means small, poorly fitted or top-dose-only effect, or another doubt; inactive means no such curve, though single readings can be large or run the other way. Unless noted, on the % scale 0 is the no-effect control and ±100 the full control effect.

SMILES	ALDH1A1 block	KinaseGlo FLuc	HPGD inh	PNC inhibitor	Lamin A splicing
CC1=CSC2=NC(=O)/C(=C/c3cccc(OC(=O)c4ccco4)c3)C(=N)N12	?	3%	-19%	-24	-2%
COc1c(C=O)c(O)cc2c1C(=O)c1ccccc1C2=O	3.5µM*	/	/	/	/
COC(=O)CSc1nc2c(c(-c3ccco3)c1C#N)CCCC2	13µM*	8%	13µM*	27	-1%
CC1=C(C(=O)Nc2ccccc2C)C(c2cccs2)NC(=S)N1 (centres undefined)	13µM*	0%	-14%	?	-13%
CC(=O)Nc1nonc1-n1nnc(C(=O)NCc2ccccc2)c1C	11µM*	-2%	?	?	14%
Cn1cc(S(=O)(=O)N2CCCCCC2)cc1C(=O)N1CCN(c2ccc(Cl)cc2)CC1	/	/	/	/	-12%[46 µM]
Cc1ccc(-c2cn3nc(N4CCCC(C(=O)NCc5ccccc5F)C4)sc3n2)cc1 (centres undefined)	/	/	/	/	28%[46 µM]
O=[N+]([O-])c1ccccc1/C=C/C=N/n1c(-c2ccc(Cl)cc2)n[nH]c1=S	?	-3%	3.2µM*	16	8%
Cc1cc(C)c(O)c(N)c1	25µM*	-5%	/	/	?
O=C(NCc1ccco1)C1CCCN(S(=O)(=O)c2ccc(-n3cnnn3)cc2)C1 (centres undefined)	25µM*	-5%	-14%	9	19%
CCN(Cc1ccccc1)C(=O)Cn1c(=O)n(-c2ccc(Cl)cc2)c(=O)c2c(C)c(C(=O)N(C)C)sc21	/	/	/	/	4%[46 µM]
COc1cccc(NC(=O)Cn2nc(C)c3c(C)n(-c4ccccc4)nc3c2=O)c1	/	/	/	/	12%[46 µM]
Cc1c(/C=N/NC(=O)c2ccccc2O)c2ccccn2c1C(=O)c1ccc(F)cc1	-10%	-4%	28µM*	34	?
COc1ccc(CNC(=O)c2ccc3c(c2)N(Cc2ccccc2C)C(=O)c2ccccc2S3=O)cc1 (centres undefined)	/	/	/	/	3%[46 µM]
CCOCCCNC(=O)c1cn(CC(C)C)c(=O)c2cc(OC)c(OC)cc12	20µM*	0%	-17%	3	-14%
Brc1ccc([C@H]2CN3CCSC3=N2)cc1	17%	1%	-20%	/	?
O=Cc1cc([N+](=O)[O-])ccc1N1CCOCC1	?	-1%	-3%	19	7%
CCc1cccc(NS(=O)(=O)c2c(C)n[nH]c2C)c1	2%	0%	-11%	-100*	-10%
COc1cc(C(=O)Nc2cc(C)ccn2)cc(OC)c1OC	16%	-7%	-13%	-15	-15%
Cc1nc2ccccc2c(=O)n1/N=C/c1ccc([N+](=O)[O-])o1	19µM*	/	/	/	/
CCC(Sc1nnc(-c2ccc(OC)cc2)c(-c2ccc(OC)cc2)n1)C(=O)Nc1cccc(OC)c1 (centres undefined)	/	/	/	/	-2%[46 µM]
CCC(=O)O[C@@]1(C(=O)CCl)C(C)CC2C3CCC4=CC(=O)C=C[C@@]4(C)[C@]3(F)C(O)C[C@]21C (some centres undefined)	3%	-3%	-5%	/	-16%
COc1ccc(OCC(=O)O/N=C(\N)Cc2cccs2)cc1	-10%	-2%	-16%	15	1%
CN(CC(=O)Nc1ccc([N+](=O)[O-])cc1Br)Cc1c(F)cccc1Cl	10µM*	/	/	/	/
Fc1cccc(Cl)c1CNn1cn[nH]c1=S	-11%	1%	/	/	4%[46 µM]
SMILES	ALDH1A1 block	KinaseGlo FLuc	HPGD inh	PNC inhibitor	Lamin A splicing
c1nc(NC2CC2)c2cc(-c3ccoc3)ccc2n1	?	/	/	/	7%
Cc1c(C)[n+](=O)c2c(n1[O-])CCC2	18%	13%	-4%	-28	0%
C/C(=N\NS(=O)(=O)c1ccc(C)cc1)c1ccc(C)s1	18µM*	1%	-2%	78	14%
CCCN(CCC)C(=O)CSc1nnc2cc(C)c3cc(C)cc(C)c3n12	/	/	/	/	5%[46 µM]
CN(C)c1nc(OCCNC(=O)Nc2ccccc2)nc(N2CCCCC2)n1	0.89µM*	-1%	/	/	/
CC1=CN2C(=N)/C(=C/c3ccc([N+](=O)[O-])o3)C(=O)N=C2S1	3.5µM*	-7%	-28%	?	?
Cc1ccc(N(CCCCN2C(=O)c3ccccc3C2=O)C(=O)c2cccs2)cc1	?	-2%	-2%	2	?
O=C(COc1ccccc1F)Nc1ccc2nc(SCc3ccccc3)sc2c1	/	/	/	/	6%[46 µM]
CCCn1nc(C(=O)NCc2ccccn2)c2ccccc2c1=O	10µM*	-4%	-4%	15	7%
COc1ccc(Cn2c(-c3ccc(OC)cc3)nc3ccccc32)cc1	?	1%	-24%	-100*	?
COC(=O)NC(C(=O)OC)(C(=O)OC)c1ccccc1	4%	0%	-3%	/	/
O=C(CCN1CCC(c2cccs2)=N1)c1cccs1	3.2µM*	/	/	/	?
Clc1ccc(CSCCc2ccncc2)cc1Cl	18%[13.5 µM]	-3%[7.66 µM]	-9%	/	/
CN(C)c1ccc(/C=C/c2cc[n+]([O-])cc2)cc1	0%	-2%	-14%	?	11%
COc1ccc2c(c1)O[C@@H](c1ccc3c(c1)OCO3)[C@H](OC(=O)N[C@H]1CCCc3ccccc31)C2=O	-13%	5%	4%	/	/
Cc1cc(C(c2nnnn2Cc2ccccc2)N2CCOCC2)c(C)n1-c1ccc2c(c1)OCO2 (centres undefined)	13µM*	11%	-12%	-6	5%
COc1cc(C(=O)N2c3ccccc3CC2C)cc(OC)c1OC (centres undefined)	1%	3%	-8%	-82*	-16%
CCNc1ccccc1	9%	/	-3%	/	/
CCn1ccc2cc(S(=O)(=O)N3CCCN(C(=O)Nc4ccc(C)cc4)CC3)ccc21	/	/	/	/	0%[46 µM]
O=[N+]([O-])C(=C1Nc2ccccc2N1)/C(Cl)=C(/Cl)Br	24µM*	-3%	-7%	-20	4%
Cc1ccc(-n2cc(CN3CCN(Cc4nccn4C)CC3)c(-c3ccc(F)cc3)n2)cc1	25µM*	-2%	/	/	/
O=C1c2ccccc2S(=O)(=O)N1CC1CC(c2ccccc2)=NO1 (centres undefined)	?	8%	-16%	-17	1%
Cc1ccc2nc(/C(C#N)=C\c3ccc(N4CCOCC4)o3)[nH]c2c1	?	-9%	-13%	17	?
Cc1ccc2c(COC(=O)c3c(C)noc3C)cc(=O)oc2c1	?	-1%	/	/	-2%[46 µM]
COc1ccccc1N1CCN(C(=O)c2cc3c(=O)n(Cc4cccnc4)ccc3nc2C)CC1	/	/	/	/	-5%[46 µM]
Cc1ccc(N=Cc2cc(C)n(C3CCCC3)c2C)cc1	8.9µM*	1%	-19%	53	7%
Cc1cc(C)c(C#N)c(Nc2ccccc2)n1	?	0%	-25%	-29	2%
N#C/C(=C\c1cccc([N+](=O)[O-])c1)C(=O)Nc1cccnc1	11µM*	3%	/	/	/
